The record followed here is PubChem BioAssay.

The source made the active and inactive calls.

A short description of assay [1]: small molecules captured by biotinylated probe aFSTL3 – biochemical, small-molecule microarray, fluorescence 635/667, stem cell growth factor project, primary screen (AID 1064).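 Further: measures binding of the biotinylated anti-FSTL3 antibody to printed compounds.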 To be noted: higher = more signal.
A short description of assay [2]: binders from COS7 lysate, DM2A8 probe, primary screen, torsin A project, cell lysate, small-molecule microarray, fluorescence 635/667 (AID 1065). The following applies: higher = more signal, COS7 lysate expressing mutant human TOR1A.
A short description of assay [3]: small molecules captured by biotinylated probe aFGF2 – biochemical, small-molecule microarray, fluorescence 635/667, stem cell growth factor project, primary screen (AID 1067).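 Further: measures binding of biotinylated aFGF2 protein to printed compounds on slides; z-score merges feature fluorescence and signal-to-noise across triplicate slides.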 To be noted: higher = more signal.
Assay [4] in a line: small molecules captured by biotinylated probe aFGF10 – biochemical, small-molecule microarray, fluorescence 635/667, stem cell growth factor project, primary screen (AID 1071).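 Further: score merges 667 nm spot intensity and signal to noise from triplicate slides.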 The following applies: higher = more signal.
The target of assay [5] is Neurogenic locus notch homolog protein 2 (Homo sapiens) (UniProt Q04721). The assay is described as follows: small molecules binding Notch2 protein – biochemical, small-molecule microarray, 635 nm fluorescence, stem cell growth factors, primary screen (AID 1073). To be noted: higher = more signal.
Chain of Neurogenic locus notch homolog protein 2 (Homo sapiens) (Q04721 whole entry, looked up, canonical isoform): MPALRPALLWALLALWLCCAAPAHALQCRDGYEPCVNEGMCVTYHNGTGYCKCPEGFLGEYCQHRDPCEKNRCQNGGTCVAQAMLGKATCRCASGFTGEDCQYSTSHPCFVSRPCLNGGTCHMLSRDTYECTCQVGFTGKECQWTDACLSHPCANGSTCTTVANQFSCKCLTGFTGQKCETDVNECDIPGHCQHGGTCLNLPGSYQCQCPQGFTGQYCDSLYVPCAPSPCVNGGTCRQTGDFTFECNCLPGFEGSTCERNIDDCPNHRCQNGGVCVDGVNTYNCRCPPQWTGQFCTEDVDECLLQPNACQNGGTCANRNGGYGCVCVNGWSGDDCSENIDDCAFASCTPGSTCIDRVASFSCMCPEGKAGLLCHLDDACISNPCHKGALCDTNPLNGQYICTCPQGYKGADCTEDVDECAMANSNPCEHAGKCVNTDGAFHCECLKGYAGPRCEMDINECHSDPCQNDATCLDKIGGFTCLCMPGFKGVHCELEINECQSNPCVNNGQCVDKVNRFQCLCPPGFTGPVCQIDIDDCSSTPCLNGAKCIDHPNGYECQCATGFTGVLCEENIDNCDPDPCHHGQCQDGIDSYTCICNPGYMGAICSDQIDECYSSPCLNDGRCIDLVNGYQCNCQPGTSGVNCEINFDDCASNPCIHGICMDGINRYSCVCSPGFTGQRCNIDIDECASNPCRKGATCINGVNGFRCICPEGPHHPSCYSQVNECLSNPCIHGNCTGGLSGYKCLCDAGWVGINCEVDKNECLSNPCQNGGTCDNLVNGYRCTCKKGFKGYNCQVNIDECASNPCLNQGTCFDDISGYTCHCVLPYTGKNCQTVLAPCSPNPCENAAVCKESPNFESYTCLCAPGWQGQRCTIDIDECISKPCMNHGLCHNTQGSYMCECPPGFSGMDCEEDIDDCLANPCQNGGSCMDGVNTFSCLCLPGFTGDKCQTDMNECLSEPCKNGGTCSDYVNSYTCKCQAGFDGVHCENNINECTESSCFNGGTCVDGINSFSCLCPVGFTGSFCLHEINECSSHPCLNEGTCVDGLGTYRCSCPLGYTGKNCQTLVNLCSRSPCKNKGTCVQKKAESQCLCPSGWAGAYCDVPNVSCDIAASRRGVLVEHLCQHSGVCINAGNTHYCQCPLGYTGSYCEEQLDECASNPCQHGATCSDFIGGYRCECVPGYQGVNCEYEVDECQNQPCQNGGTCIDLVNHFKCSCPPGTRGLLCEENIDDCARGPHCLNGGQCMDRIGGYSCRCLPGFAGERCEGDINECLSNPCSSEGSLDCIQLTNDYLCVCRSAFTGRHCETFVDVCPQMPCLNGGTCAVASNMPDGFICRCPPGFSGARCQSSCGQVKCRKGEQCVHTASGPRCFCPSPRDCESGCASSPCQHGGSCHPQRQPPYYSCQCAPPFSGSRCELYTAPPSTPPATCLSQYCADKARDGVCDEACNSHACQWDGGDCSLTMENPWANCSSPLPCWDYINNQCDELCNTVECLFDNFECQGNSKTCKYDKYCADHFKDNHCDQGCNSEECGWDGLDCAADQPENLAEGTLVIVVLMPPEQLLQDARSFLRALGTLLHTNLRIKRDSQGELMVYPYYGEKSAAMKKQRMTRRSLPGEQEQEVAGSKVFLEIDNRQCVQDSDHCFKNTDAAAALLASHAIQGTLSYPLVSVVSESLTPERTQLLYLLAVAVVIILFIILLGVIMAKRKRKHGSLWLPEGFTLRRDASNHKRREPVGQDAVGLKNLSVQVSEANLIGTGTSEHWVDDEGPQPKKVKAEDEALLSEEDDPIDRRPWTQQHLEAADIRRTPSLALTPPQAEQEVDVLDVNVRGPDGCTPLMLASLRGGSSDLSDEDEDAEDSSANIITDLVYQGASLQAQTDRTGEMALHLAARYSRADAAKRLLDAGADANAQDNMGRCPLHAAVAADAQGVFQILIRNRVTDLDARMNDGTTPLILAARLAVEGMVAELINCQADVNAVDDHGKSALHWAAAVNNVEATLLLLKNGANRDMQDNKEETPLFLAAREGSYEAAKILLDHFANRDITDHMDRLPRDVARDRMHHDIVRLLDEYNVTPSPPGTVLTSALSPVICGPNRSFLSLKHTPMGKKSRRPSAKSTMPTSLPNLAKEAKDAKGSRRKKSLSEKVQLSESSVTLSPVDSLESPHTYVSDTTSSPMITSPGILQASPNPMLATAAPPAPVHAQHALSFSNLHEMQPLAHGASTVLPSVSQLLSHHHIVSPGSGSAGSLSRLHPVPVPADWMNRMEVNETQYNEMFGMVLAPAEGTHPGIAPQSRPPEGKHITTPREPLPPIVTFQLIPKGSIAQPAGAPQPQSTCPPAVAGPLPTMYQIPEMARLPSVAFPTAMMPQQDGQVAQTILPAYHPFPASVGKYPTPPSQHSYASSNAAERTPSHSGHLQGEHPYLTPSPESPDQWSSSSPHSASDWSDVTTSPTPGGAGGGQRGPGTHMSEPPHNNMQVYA
The target of assay [6] is Pro-neuregulin-1, membrane-bound isoform (Homo sapiens) (UniProt Q02297). The assay is described as follows: small molecules binding neuregulin-1 protein – biochemical, small-molecule microarray, fluorescence 635/667, psychiatric disease protein project, primary screen (AID 1075).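 Further: score combines 667 nm spot fluorescence with signal to noise.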 To be noted: NRG1 binding, 635 nm fluorescence, higher = more signal.
Chain of Pro-neuregulin-1, membrane-bound isoform (Homo sapiens) (Q02297 whole entry, looked up, the tested form may be a part, canonical isoform): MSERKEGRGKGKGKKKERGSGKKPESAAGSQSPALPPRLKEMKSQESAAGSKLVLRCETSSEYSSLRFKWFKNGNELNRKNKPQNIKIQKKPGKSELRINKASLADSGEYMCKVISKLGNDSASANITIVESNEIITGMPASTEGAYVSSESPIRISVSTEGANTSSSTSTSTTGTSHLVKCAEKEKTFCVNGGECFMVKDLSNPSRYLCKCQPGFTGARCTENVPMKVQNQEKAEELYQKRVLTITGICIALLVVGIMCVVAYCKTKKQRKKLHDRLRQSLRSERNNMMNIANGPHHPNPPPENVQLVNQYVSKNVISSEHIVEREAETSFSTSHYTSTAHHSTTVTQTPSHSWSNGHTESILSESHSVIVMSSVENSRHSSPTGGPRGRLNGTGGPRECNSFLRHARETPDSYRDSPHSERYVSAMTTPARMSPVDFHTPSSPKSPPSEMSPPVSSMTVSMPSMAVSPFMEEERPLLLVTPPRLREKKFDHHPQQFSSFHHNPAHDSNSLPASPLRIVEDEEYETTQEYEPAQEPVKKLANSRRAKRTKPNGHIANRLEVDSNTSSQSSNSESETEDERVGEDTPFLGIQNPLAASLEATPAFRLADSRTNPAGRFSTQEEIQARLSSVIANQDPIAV
Assay [7] concerns Neuregulin-1 EGF-like domain. In words: small molecules binding NRG1 EGF domain – biochemical, small-molecule microarray, 635 nm fluorescence, primary screen (AID 1081).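 Further: binding of the protein to compounds printed on small-molecule microarray slides.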 To be noted: higher = more signal.
The nature of assay [8]: FRG1 expression reporter modulators in myotubes – cell-based, C2C12 myotubes, firefly/Renilla luciferase, luminescence, FRG1 inhibition for FSHD, primary screen (AID 1084). The following applies: FRG1 promoter luciferase, higher = more signal, called active from +8 up or from −8 down.
Assay [9] can be described thus: small molecules captured by biotinylated probe aFST – biochemical, small-molecule microarray, fluorescence 635/667, stem cell growth factor project, primary screen (AID 1086).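 Further: score merges 667 nm fluorescence with signal-to-noise of each printed compound spot.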 The following applies: higher = more signal.
Assay [10] is described as follows: binders of probe aHhip on microarray, primary screen, stem cell growth factor project, biochemical, small-molecule microarray, fluorescence 635/667 (AID 1087).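 Further: score merges spot fluorescence at 667nm with spot signal to noise ratio.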 To be noted: higher = more signal.
For assay [11], the system named is PRMT1 (protein arginine N-methyltransferase 1). The assay is described as follows: small molecules binding arginine methyltransferase PRMT1 – biochemical, small-molecule microarray, 635 nm fluorescence, primary screen (AID 1088).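 Further: binding of Prmt1 protein to compounds spotted on small-molecule microarray slides.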 The following applies: higher = more signal.
A short description of assay [12]: growth effects on S. cerevisiae YJM789 – YJM789 clinical isolate, OD600, 24 h, basal, primary screen (AID 1089).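 Further: growth of clinical yeast isolate S. cerevisiae YJM 789 seeded 1000 cells per well; test concentration not given here.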 The following applies: higher = more signal, called active from +8 up or from −8 down.
Assay [13] is described as follows: S. pombe growth modifiers, basal conditions – strain 972, OD600, 24 h, no modulator, primary screen (AID 1090).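 Further: basal condition with compound alone and no growth modifier present; test concentration not given here.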 The following applies: S. pombe 972 growth, higher = more signal, called active from +8 up or from −8 down.
The nature of assay [14]: budding yeast growth modifiers under rapamycin – strain BY4716, OD600, 96 h, primary screen (AID 1091). Further: test concentration not given here. The following applies: S. cerevisiae BY4716 + rapamycin, higher = more signal, called active from +8 up or from −8 down.
The target of assay [15] is Torsin-1A-interacting protein 2 (Homo sapiens) (UniProt Q8NFQ8). The assay is described as follows: small molecules binding lysate-expressed LULL1 – cell lysate, human LULL1 lysate, 635/667 nm fluorescence, primary screen (AID 1092).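 Further: probe is lysate of COS7 cells overexpressing human LULL1; score merges per-feature 667 nm fluorescence with signal-to-noise.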 To be noted: small-molecule microarray, hLULL1 lysate binding, 635 nm fluorescence; higher = more signal.
Chain of Torsin-1A-interacting protein 2 (Homo sapiens) (Q8NFQ8 whole entry, looked up): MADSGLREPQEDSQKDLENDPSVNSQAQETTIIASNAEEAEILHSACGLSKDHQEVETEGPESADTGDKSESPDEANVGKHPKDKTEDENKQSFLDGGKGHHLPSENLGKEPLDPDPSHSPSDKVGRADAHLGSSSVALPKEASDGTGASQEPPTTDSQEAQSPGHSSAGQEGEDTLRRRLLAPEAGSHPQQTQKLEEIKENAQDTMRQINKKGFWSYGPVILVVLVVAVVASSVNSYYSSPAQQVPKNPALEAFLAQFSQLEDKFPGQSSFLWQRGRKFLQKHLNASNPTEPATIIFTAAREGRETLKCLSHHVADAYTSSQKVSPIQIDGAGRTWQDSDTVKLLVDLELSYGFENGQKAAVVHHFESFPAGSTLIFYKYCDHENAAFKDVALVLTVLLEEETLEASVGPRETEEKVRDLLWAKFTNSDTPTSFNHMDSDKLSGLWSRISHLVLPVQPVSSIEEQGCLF
Assay [16] can be described thus: optical density change of DRC41 E. coli – strain DRC41, OD650, 24 h, E. coli filamentation project, primary screen (AID 1093).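 Further: MC1000 strain lacking acrAB efflux and sulA so SOS filamentation is blocked; test concentration not given here.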 To be noted: E. coli DRC41 growth, higher = more signal, called active from +8 up or from −8 down.
Assay [17] is described as follows: probe aLefty2 binding to arrayed compounds – biochemical, biotinylated probe, 635/667 nm fluorescence, primary screen (AID 1094).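 Further: score merges spot fluorescence near 667 nm with spot signal-to-noise ratio.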 To be noted: small-molecule microarray, higher = more signal.
Assay [18] deals with Noggin (protein binding on small-molecule microarray). The assay is described as follows: small molecules binding Noggin protein – biochemical, 635/667 nm fluorescence, primary screen (AID 1095).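 Further: score merges 667 nm feature fluorescence with signal to noise over triplicate slides.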 The following applies: 635 nm fluorescence, higher = more signal.
The target of assay [19] is Neurogenic locus notch homolog protein 3 (Homo sapiens) (UniProt Q9UM47). The assay is described as follows: small molecules binding NOTCH3 protein – biochemical, 635/667 nm fluorescence, primary screen (AID 1096). The following applies: small-molecule microarray, 635 nm fluorescence, higher = more signal.
Assay [20] can be described thus: probe aEGFR binding to arrayed compounds – biochemical, biotinylated probe, 635/667 nm fluorescence, primary screen (AID 1097).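 Further: probe is a biotinylated anti-EGFR antibody binding compounds printed on slides; score combines fluorescence near 667 nm and signal to noise of each spot.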 The following applies: small-molecule microarray, higher = more signal.

`CC(=O)OC[C@H]1O[C@H](CCON=C(C)CCN2CCCc3nc(C)c(C)cc32)C=C[C@@H]1OC(C)=O`: the composite z-score was -0.293 in [1]; 0.704 in [2]; -0.0454 in assay [3]; 0.72 in assay [4]; 1.19 in assay [5]; 0.237 in assay [6]. Besides, the composite z-score in [7] came out at 1.1; in assay [9] it was 0.522; in [10], 0.0722; in assay [11] it was 1.54; in assay [15] it was 1.31; in assay [17] it was 0.118. Besides, the composite z-score stood at 0.754 in assay [18], 1.04 in assay [19] and 0.577 in [20]. For the same compound, the z-score in assay [8] was 0.523 (inactive); in [12] it was 0.569 (inactive); in assay [13] it was 0.339 (inactive); in [14] it was 0.61 (inactive); in [16], 1.08 (inactive).
With `C=CC[C@@H]1C=C[C@H](ON=C2C[C@@H](O)[C@@H](O)[C@@H]3[C@@H]4C(=O)N(CC)C(=O)[C@@H]4CC[C@@H]23)[C@@H](CO)O1`, the composite z-score in assay [1] was -0.416; in assay [2], 1.86; in assay [3], -0.0793; in assay [4], 0.228; in [5], -0.395; in assay [6] it was -0.417. Besides, the composite z-score in assay [7] is -0.33; in assay [9] it was 0.245; in assay [10], -0.0994; in [11], 0.245; in [15], -0.004; in assay [17], -0.0736. In addition, the composite z-score in [18] is 0.107; in assay [19] it was -0.724; in assay [20], -0.119. The z-score in [8] is 1.15 (inactive); in [12] it was 0.442 (inactive); in assay [13], -0.376 (inactive); in assay [14], 0.445 (inactive); in assay [16] it was -0.876 (inactive).
`O=C1[C@H]2[C@H]3[C@H](O)[C@H](O)CC(=NO[C@@H]4O[C@H](CO)[C@@H](O)[C@H](O)[C@H]4O)[C@H]3CC[C@H]2C(=O)N1c1ccc(F)cc1F`: the composite z-score in [1] was 0.552; in assay [2], 0.75; in assay [3] it was 0.0159; in [4] it was 0.265; in [5], 0.51; in [6] it was -0.557. The composite z-score in [7] is -0.977; in [9] it was 0.437; in assay [10], -0.0296; in assay [11] it was 1.08; in assay [15], 0.0348; in assay [17], -0.128. Besides, the values for the composite z-score in assay [18], in assay [19] and in assay [20] were 0.161, 0.365 and -0.0084, respectively. Moreover, the z-score in assay [8] is 0.404 (inactive); in [12], -0.484 (inactive); in assay [13], -0.352 (inactive); in assay [14], -1.99 (inactive); in assay [16], 0.356 (inactive).
For `CCN1C(=O)[C@H]2[C@H]3[C@H](O)[C@H](O)CC(=NOCC(C)C)[C@H]3CC[C@H]2C1=O`, the composite z-score in [1] was -0.801; in [2] it was 0.328; in assay [3] it was -0.0977; in [4], 0.329; in assay [5] it was 0.351; in assay [6] it was -0.139. Further, the composite z-score in [7] is 0.124; in assay [9], 0.101; in assay [10], -0.079; in assay [11], -0.332; in assay [15], -0.153; in assay [17] it was -0.019. The results for the composite z-score in [18], in assay [19] and in assay [20] were 0.569, 0.599 and 0.0167, respectively. Moreover, the z-score in [8] was 0.268 (inactive); in [12], -0.349 (inactive); in assay [13] it was 0.735 (inactive); in assay [14], 0.512 (inactive); in assay [16] it was 0.769 (inactive).
Turning to `CCOC(=O)[C@H](Cc1ccccc1)NC(=O)CCC1CC(OC(=O)NCCc2ccc(F)cc2)CC2(CCCC(COC(=O)NCCOc3ccccc3)O2)O1` (stereo not given in full), the composite z-score in [1] was -0.493; in assay [2], 1.34; in [3], -0.129; in assay [4], 0.813; in [5], 1.17; in assay [6] it was 0.843. Further, the composite z-score in [7] was 1.03; in assay [9], 0.564; in [10], 0.162; in [11], 1.53; in [15], 2.18; in assay [17], -0.0907. Moreover, the values for the composite z-score in [18], in [19] and in assay [20] were 0.492, 1.07 and 0.0009, respectively. Moreover, the z-score is -0.997 (inactive) in assay [8]; -0.0952 (inactive) in assay [12]; 0.549 (inactive) in assay [13]; 0.0763 (inactive) in assay [14]; 0.384 (inactive) in assay [16].
